From PubChem BioAssay
For some assays here: Results with a measured potency or affinity are listed apart. The source made the active and inactive calls. Unless noted, the limit is not given here; nearly all actives have IC50 up to about 0.91 µM.

molecular target: Protein kinase 7 (PK7), Plasmodium falciparum 3D7 (PF3D7_0213400) (UniProt Q7YTF7); test: inhibition of Plasmodium PK7 catalytic activity – biochemical, TCAMS antimalarial set, Kinase-Glo luminescence (AID 1159587; call rule not given here); conditions: recombinant PfPK7, Kinase-Glo ATP depletion luminescence
Sequence (Q7YTF7 1-343): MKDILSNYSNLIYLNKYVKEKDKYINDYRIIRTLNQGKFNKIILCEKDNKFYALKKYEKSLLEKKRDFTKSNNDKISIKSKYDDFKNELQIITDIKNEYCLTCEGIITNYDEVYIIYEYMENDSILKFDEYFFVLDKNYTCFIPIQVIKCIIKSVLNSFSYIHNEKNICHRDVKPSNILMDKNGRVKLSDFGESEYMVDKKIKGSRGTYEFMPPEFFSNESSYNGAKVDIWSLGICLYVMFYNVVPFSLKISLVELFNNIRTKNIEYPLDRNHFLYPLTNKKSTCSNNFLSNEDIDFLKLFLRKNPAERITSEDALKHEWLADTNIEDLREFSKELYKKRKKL

outcome, inactive:
CCC(Nc1noc(-c2c(-c3ccccc3)noc2C)n1)c1ccccc1 (stereo not given)
C=CCN1Cc2c(O)cccc2C(c2ccc(O)c(O)c2)C1 (stereo not given)
Cc1cc(=O)c(-c2cccc(Oc3ccc(Cl)cc3)c2)c(C)[nH]1
COc1ccc2c(NN=CC=Cc3ccccc3)ccnc2c1
CCNc1cc(C(=O)N[C@@H](Cc2ccccc2)[C@H](O)CN[C@@H]2CCc3ccccc32)cc(N2CCCC2=O)c1
CC(C)(C)Oc1ccc(C[C@@H]2NC3(C(=O)N(Cc4ccc(Cl)c(Cl)c4)c4ccccc43)C3C(=O)N(c4ccc(Br)cc4)C(=O)C32)cc1 (stereo not given in full)
CN(C)Cc1ccc(-c2cc3c(-c4ccc(CN(C)C)cc4)ccnc3[nH]2)cc1
CNC(=O)c1c(NC(=O)c2cccs2)sc2c1CCCC2
COc1ccccc1-c1nc2nc(N)nc(N)c2nc1-c1ccccc1OC
Cc1ccc(Cn2ncc(N3C[C@@H](C)N[C@@H](C)C3)c(Cl)c2=O)cc1NC(=O)Nc1ccc(-c2ccccc2)cc1
COc1ccc(-c2c3c(=O)n(C)c(=O)n(C)c3c3nnc4ccccc4n23)cc1
CCCCNCC(O)COc1ccccc1-c1ccc(N/N=C/c2cccc3ccccc23)nn1 (stereo not given)
O=C(NCc1ccc(Cl)cc1)c1ccc(CN2CCCN(Cc3cccc(O)c3)CC2)cc1
N#Cc1cccc(C(O)CN(Cc2ccccc2)Cc2ccccc2)c1 (stereo not given)
CCCN(CCC)CC(O)COc1ccccc1C(=O)Nc1ccccc1 (stereo not given)
CCC(CC)CN1C(=O)C(c2ccccc2)(c2ccccc2)N=C1N
Fc1ccc2nc(-c3ccc(-c4ccc(CN5CCN(c6cnccn6)CC5)cc4)s3)[nH]c2c1
Cc1[nH]c(C)c(-c2ccc(Cl)cc2Cl)c(=O)c1Br
CCCCCCCC1CC(CC(=O)Nc2ccnc3ccc(OC)cc23)CN1 (stereo not given)
CN1CCCN(Cc2ccc(-c3cccc(NC(=O)c4cccc(F)c4)c3)cc2)CC1
COc1ccc2c(=O)c(I)c(C)[nH]c2c1
CCN(CCCN1CCCCC1)c1cc(C)nc(Nc2ccc(Oc3ccccc3)cc2)n1
O=C(NC1CCCC1)c1ccc(N2CCC(NCc3cc4cc(Cl)ccc4[nH]3)CC2)cc1
Nc1ccc(Oc2ccc(Cc3cnc(N)nc3N)cc2)cc1
COc1ccc(CCn2c(=N)c(C(=O)NCc3cccnc3)cc3c(=O)n4ccccc4nc32)cc1
Cc1noc(C)c1-c1cccc(CNCc2cccc(-c3ccc(-c4nc5c(C)cccc5[nH]4)cc3)c2)c1
Cc1sc2ncnc(Sc3nc4ccccc4[nH]3)c2c1C
Fc1cccc(COc2ccc(Nc3ncnc4sc(C#C[C@H]5CCCN5)cc34)cc2F)c1
COc1cc2c(cc1OC)CN(CCCCNC(=O)c1ccc(NC(=O)c3cc(Cl)cc(Cl)c3)cc1)CC2
COc1ccc(NC(=O)[C@H](CC(C)C)Nc2ccnc(Nc3ccccc3)n2)cc1
c1ccc(Oc2ccc(Nc3nncc4ccccc34)cc2)cc1
O=C(Nc1ccc2ccccc2c1)c1ccc(CN2CCC(Cc3ccccc3)CC2)cc1
Cc1ccc2[nH]c(-c3ccc(/C=C/C(=O)NC4CCN(Cc5ccccc5)CC4)cc3)nc2c1C
Cc1cc(C(=O)Nc2ccc(OCc3ccccc3)cc2)on1
CCN(CC)CCNc1ccc(Nc2ccnc3cc4ccccc4cc23)cc1
O=C(NCCCCCN1CCCN(C(=O)Nc2ccc(F)c(C(F)(F)F)c2)CC1)[C@@H]1C[C@H]1c1ccc(Cl)c(Cl)c1
Cc1cc(NN=Cc2ccccc2[N+](=O)[O-])c2ccccc2n1
COc1cccc(CCc2cccc(CNC(C)=O)c2)c1
CC(C)[C@H]1CC[C@H](C)C[C@@H]1OC(=O)N[C@@H](Cc1ccc(O)cc1)C(=O)NC1CCN(Cc2ccc(OCCCN(C)C)cc2)C1 (stereo not given in full)
CCNc1cc(C(=O)N[C@@H](Cc2ccccc2)[C@H](O)CNC(C)(C)Cc2cccc(OC)c2)cc(N2CCCC2=O)c1

molecular target: Calcium-dependent protein kinase 4 (Plasmodium falciparum (isolate 3D7)) (UniProt Q8IBS5); test: PfCDPK4 kinase inhibitors, biochemical, TCAMS library (AID 1159588); conditions: recombinant PfCDPK4, Kinase-Glo ATP depletion luminescence
Sequence (Q8IBS5 whole entry, looked up): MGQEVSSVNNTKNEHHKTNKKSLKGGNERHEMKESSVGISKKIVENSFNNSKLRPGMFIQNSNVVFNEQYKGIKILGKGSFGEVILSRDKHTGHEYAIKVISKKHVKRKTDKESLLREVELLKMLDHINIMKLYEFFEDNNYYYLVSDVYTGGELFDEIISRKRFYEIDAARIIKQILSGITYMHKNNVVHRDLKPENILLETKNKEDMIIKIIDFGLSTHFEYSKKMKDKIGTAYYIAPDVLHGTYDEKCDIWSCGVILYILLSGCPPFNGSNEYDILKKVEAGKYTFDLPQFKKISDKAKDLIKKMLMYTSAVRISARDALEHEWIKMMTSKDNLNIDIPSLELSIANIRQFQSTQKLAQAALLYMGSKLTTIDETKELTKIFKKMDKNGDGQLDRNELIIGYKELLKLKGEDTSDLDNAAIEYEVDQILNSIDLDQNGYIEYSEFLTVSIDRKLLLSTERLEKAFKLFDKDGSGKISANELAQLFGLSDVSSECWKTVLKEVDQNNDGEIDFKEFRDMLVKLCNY

outcome, inactive:
CCC(Nc1noc(-c2c(-c3ccccc3)noc2C)n1)c1ccccc1 (stereo not given)
C=CCN1Cc2c(O)cccc2C(c2ccc(O)c(O)c2)C1 (stereo not given)
Cc1cc(=O)c(-c2cccc(Oc3ccc(Cl)cc3)c2)c(C)[nH]1
COc1ccc2c(NN=CC=Cc3ccccc3)ccnc2c1
CCNc1cc(C(=O)N[C@@H](Cc2ccccc2)[C@H](O)CN[C@@H]2CCc3ccccc32)cc(N2CCCC2=O)c1
CC(C)(C)Oc1ccc(C[C@@H]2NC3(C(=O)N(Cc4ccc(Cl)c(Cl)c4)c4ccccc43)C3C(=O)N(c4ccc(Br)cc4)C(=O)C32)cc1 (stereo not given in full)
CN(C)Cc1ccc(-c2cc3c(-c4ccc(CN(C)C)cc4)ccnc3[nH]2)cc1
CNC(=O)c1c(NC(=O)c2cccs2)sc2c1CCCC2
COc1ccccc1-c1nc2nc(N)nc(N)c2nc1-c1ccccc1OC
Cc1ccc(Cn2ncc(N3C[C@@H](C)N[C@@H](C)C3)c(Cl)c2=O)cc1NC(=O)Nc1ccc(-c2ccccc2)cc1
COc1ccc(-c2c3c(=O)n(C)c(=O)n(C)c3c3nnc4ccccc4n23)cc1
CCCCNCC(O)COc1ccccc1-c1ccc(N/N=C/c2cccc3ccccc23)nn1 (stereo not given)
O=C(NCc1ccc(Cl)cc1)c1ccc(CN2CCCN(Cc3cccc(O)c3)CC2)cc1
N#Cc1cccc(C(O)CN(Cc2ccccc2)Cc2ccccc2)c1 (stereo not given)
CCCN(CCC)CC(O)COc1ccccc1C(=O)Nc1ccccc1 (stereo not given)
CCC(CC)CN1C(=O)C(c2ccccc2)(c2ccccc2)N=C1N
Fc1ccc2nc(-c3ccc(-c4ccc(CN5CCN(c6cnccn6)CC5)cc4)s3)[nH]c2c1
Cc1[nH]c(C)c(-c2ccc(Cl)cc2Cl)c(=O)c1Br
CCCCCCCC1CC(CC(=O)Nc2ccnc3ccc(OC)cc23)CN1 (stereo not given)
CN1CCCN(Cc2ccc(-c3cccc(NC(=O)c4cccc(F)c4)c3)cc2)CC1
COc1ccc2c(=O)c(I)c(C)[nH]c2c1
CCN(CCCN1CCCCC1)c1cc(C)nc(Nc2ccc(Oc3ccccc3)cc2)n1
O=C(NC1CCCC1)c1ccc(N2CCC(NCc3cc4cc(Cl)ccc4[nH]3)CC2)cc1
Nc1ccc(Oc2ccc(Cc3cnc(N)nc3N)cc2)cc1
COc1ccc(CCn2c(=N)c(C(=O)NCc3cccnc3)cc3c(=O)n4ccccc4nc32)cc1
Cc1noc(C)c1-c1cccc(CNCc2cccc(-c3ccc(-c4nc5c(C)cccc5[nH]4)cc3)c2)c1
Cc1sc2ncnc(Sc3nc4ccccc4[nH]3)c2c1C
Fc1cccc(COc2ccc(Nc3ncnc4sc(C#C[C@H]5CCCN5)cc34)cc2F)c1
COc1cc2c(cc1OC)CN(CCCCNC(=O)c1ccc(NC(=O)c3cc(Cl)cc(Cl)c3)cc1)CC2
COc1ccc(NC(=O)[C@H](CC(C)C)Nc2ccnc(Nc3ccccc3)n2)cc1
c1ccc(Oc2ccc(Nc3nncc4ccccc34)cc2)cc1
O=C(Nc1ccc2ccccc2c1)c1ccc(CN2CCC(Cc3ccccc3)CC2)cc1
Cc1ccc2[nH]c(-c3ccc(/C=C/C(=O)NC4CCN(Cc5ccccc5)CC4)cc3)nc2c1C
Cc1cc(C(=O)Nc2ccc(OCc3ccccc3)cc2)on1
CCN(CC)CCNc1ccc(Nc2ccnc3cc4ccccc4cc23)cc1
O=C(NCCCCCN1CCCN(C(=O)Nc2ccc(F)c(C(F)(F)F)c2)CC1)[C@@H]1C[C@H]1c1ccc(Cl)c(Cl)c1
Cc1cc(NN=Cc2ccccc2[N+](=O)[O-])c2ccccc2n1
COc1cccc(CCc2cccc(CNC(C)=O)c2)c1
CC(C)[C@H]1CC[C@H](C)C[C@@H]1OC(=O)N[C@@H](Cc1ccc(O)cc1)C(=O)NC1CCN(Cc2ccc(OCCCN(C)C)cc2)C1 (stereo not given in full)
CCNc1cc(C(=O)N[C@@H](Cc2ccccc2)[C@H](O)CNC(C)(C)Cc2cccc(OC)c2)cc(N2CCCC2=O)c1
